The target of test [1] is rat Corticotropin Releasing Factor Receptor (CRF), Crhr1 (gene 58959) (UniProt P35353). Put plainly: NVS_GPCR_rCRF: NovaScreen (NVS) G Protein-Coupled Receptor Assay for rat Corticotropin Releasing Factor Receptor (CRF) (AID 2283300). As for the experimental part:
NVS_GPCR_rCRF is a biochemical, single-readout assay that uses extracted gene-proteins from Rat cortical membranes in a tissue-based cell-free assay. Measurements were taken 2 hours after chemical dosing in a 96-well plate.NVS_GPCR_rCRF is one of one assay component(s) measured or calculated from the NVS_GPCR_rCRF assay. It is designed to make measurements of radioligand binding, a form of binding reporter, as detected with scintillation counting signals by […] radiodetection technology.Data from the assay component NVS_GPCR_rCRF was analyzed into 1 assay endpoint. This assay endpoint, NVS_GPCR_rCRF, was analyzed in the positive analysis fitting direction relative to DMSO as the negative control and baseline of activity. […] Furthermore, this assay endpoint can be referred to as a primary readout, because the performed assay has only produced 1 assay endpoint. […]
Binding assays used specific radioligands (tritiated, iodinated) with non-radioactive competitive displacement ligands in agonist or antagonist protocols (as indicated) and various reference compounds and inhibitors to titrate specific binding to receptors and transporters. Most enzyme assays (CYPs, kinases, phosphatases, proteases, HDACs) used recombinant protein and specific substrates (fluorescence mostly, some colorimetric and radioactive) and inhibitors, followed by a biochemical separation of substrate and product. […]

Test [2] addresses rat Glutamate, AMPA Site (AMPA), Gria1 (gene 50592) (UniProt P19490). Put plainly: NVS_LGIC_rAMPA: NovaScreen (NVS) Ligand-Gated Ion Channel Assay for rat Glutamate, AMPA Site (AMPA) (AID 2283324). The protocol:
(§1) NVS_LGIC_rAMPA is a biochemical, single-readout assay that uses extracted gene-proteins from Rat forebrain membranes in a tissue-based cell-free assay. Measurements were taken 1 hour after chemical dosing in a 48-well plate.NVS_LGIC_rAMPA is one of one assay component(s) measured or calculated from the NVS_LGIC_rAMPA assay. It is designed to make measurements of radioligand binding, a form of binding reporter, as detected with scintillation counting signals by Filter-based radiodetection technology.Data from the assay component NVS_LGIC_rAMPA was analyzed into 1 assay endpoint. This assay endpoint, NVS_LGIC_rAMPA, was analyzed in the positive analysis fitting direction relative to DMSO as the negative control and baseline of activity. Using a type of binding reporter, loss-of-signal activity can be used to understand changes in the binding as they relate to the gene Gria1. Furthermore, this assay endpoint can be referred to as a primary readout, because the performed assay has only produced 1 assay endpoint. To generalize the intended target to other relatable targets, this assay endpoint is annotated to the ion channel intended target family, where the subfamily is ligand-gated ion channel. […]

The target in test [3] is human Neonicotinoid receptor (NNR), CHRNA2 (gene 1135) (UniProt Q15822). Briefly: NVS_LGIC_hNNR_NBungSens: NovaScreen (NVS) Ligand-Gated Ion Channel Assay for human Neonicotinoid receptor (NNR) (AID 2283313). As for the experimental part: as §1, with “NVS_LGIC_hNNR_NBungSens” for “NVS_LGIC_rAMPA”, “Human neuroblastoma membrane cells” for “Rat forebrain membranes”, “2 hours” for “1 hour”, “plate.NVS_LGIC_hNNR_NBungSens” for “plate.NVS_LGIC_rAMPA”, “NVS_LGIC_hNNR_NBungSens,” for “NVS_LGIC_rAMPA,”, “CHRNA2.” for “Gria1.”
Chain of human Neonicotinoid receptor (NNR), CHRNA2 (gene 1135) (Q15822 whole entry, looked up): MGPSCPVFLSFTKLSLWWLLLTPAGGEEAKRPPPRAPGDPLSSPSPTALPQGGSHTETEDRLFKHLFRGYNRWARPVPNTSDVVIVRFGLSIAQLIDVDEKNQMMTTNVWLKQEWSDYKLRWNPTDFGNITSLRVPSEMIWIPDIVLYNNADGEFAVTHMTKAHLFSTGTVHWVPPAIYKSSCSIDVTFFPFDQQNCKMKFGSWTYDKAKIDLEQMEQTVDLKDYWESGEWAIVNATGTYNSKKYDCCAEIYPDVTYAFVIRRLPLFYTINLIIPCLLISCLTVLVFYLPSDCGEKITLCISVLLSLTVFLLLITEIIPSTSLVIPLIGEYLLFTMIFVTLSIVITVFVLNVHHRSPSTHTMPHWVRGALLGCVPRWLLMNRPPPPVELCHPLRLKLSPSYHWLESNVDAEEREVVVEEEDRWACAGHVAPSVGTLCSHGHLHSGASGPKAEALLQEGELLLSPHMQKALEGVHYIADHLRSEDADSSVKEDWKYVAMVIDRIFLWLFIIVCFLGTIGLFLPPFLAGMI

Test [4] concerns the target rat Neonicotinoid receptor (NNR), Chrna7 (gene 25302) (UniProt Q05941). Briefly: NVS_LGIC_rNNR_BungSens: NovaScreen (NVS) Ligand-Gated Ion Channel Assay for rat Neonicotinoid receptor (NNR) (AID 2283315). In a few lines: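 Rat cortical membrane preparation incubated 2.5 h with tritiated or iodinated radioligand and test chemical. Bound radioactivity was filtered and counted by scintillation, and displacement was analysed against DMSO.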

Test [5] addresses Voltage-dependent N-type calcium channel subunit alpha-1B (Rattus norvegicus) (UniProt Q02294). Put plainly: NVS_IC_rCaChN: NovaScreen (NVS) Ion Channel Assay for rat Calcium Channel, Type N (CaChN) (AID 2283317).
Test [6] is described as follows: NVS_IC_rCaDHPRCh_L: NovaScreen (NVS) Ion Channel Assay for rat Calcium Channel, Type L, Dihydropyridine Site (CaDHPRCh_L) (AID 2283320). The method, boiled down: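 Rat cortex membrane preparation; dihydropyridine-site radioligand displacement read 1 h post-dose by filtration and scintillation. Primary single-point screen 25 uM in duplicate, then concentration series to 50 uM maximum; DMSO as negative control.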

Test [7] deals with rat Gamma-Aminobutyric Acid Type A Receptor, Non-Selective (GABAR-NonSelective), Gabra1 (gene 29705) (UniProt P62813). Put plainly: NVS_LGIC_rGABAR_NonSelective: NovaScreen (NVS) Ligand-Gated Ion Channel Assay for rat Gamma-Aminobutyric Acid Type A Receptor, Non-Selective (GABAR-NonSelective) (AID 2283326). As for the experimental part:
as §1, with “NVS_LGIC_rGABAR_NonSelective” for “NVS_LGIC_rAMPA”, “whole brain” for “forebrain membranes”, “plate.NVS_LGIC_rGABAR_NonSelective” for “plate.NVS_LGIC_rAMPA”, “NVS_LGIC_rGABAR_NonSelective,” for “NVS_LGIC_rAMPA,”, “Gabra1.” for “Gria1.”

Test [8] has as its target rat Glutamate, NMDA Agonist Site (GluNMDA), Grin1 (gene 24408) (UniProt P35439). Briefly: NVS_LGIC_rGluNMDA_Agonist: NovaScreen (NVS) Ligand-Gated Ion Channel Assay for rat Glutamate, NMDA Agonist Site (GluNMDA) (AID 2283327). The method, boiled down:
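Radioligand displacement at the agonist site on rat forebrain membrane preparations, read by filter scintillation after 1 h. Chemicals were first run at 25 uM in duplicate; those passing threshold were titrated to a 50 uM maximum.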

Records with an inconclusive call do not appear. Where a structure was tested more than once in an assay, its records may differ in their call. Calls of active or inactive are those of the source. The calls were made as follows: active = hit-call score of the fitted dose curve at least 0.9, where 1 is the maximum; inconclusive = response in the unintended direction; inactive = score below 0.9.

Chain of rat Neonicotinoid receptor (NNR), Chrna7 (gene 25302) (Q05941 whole entry, looked up): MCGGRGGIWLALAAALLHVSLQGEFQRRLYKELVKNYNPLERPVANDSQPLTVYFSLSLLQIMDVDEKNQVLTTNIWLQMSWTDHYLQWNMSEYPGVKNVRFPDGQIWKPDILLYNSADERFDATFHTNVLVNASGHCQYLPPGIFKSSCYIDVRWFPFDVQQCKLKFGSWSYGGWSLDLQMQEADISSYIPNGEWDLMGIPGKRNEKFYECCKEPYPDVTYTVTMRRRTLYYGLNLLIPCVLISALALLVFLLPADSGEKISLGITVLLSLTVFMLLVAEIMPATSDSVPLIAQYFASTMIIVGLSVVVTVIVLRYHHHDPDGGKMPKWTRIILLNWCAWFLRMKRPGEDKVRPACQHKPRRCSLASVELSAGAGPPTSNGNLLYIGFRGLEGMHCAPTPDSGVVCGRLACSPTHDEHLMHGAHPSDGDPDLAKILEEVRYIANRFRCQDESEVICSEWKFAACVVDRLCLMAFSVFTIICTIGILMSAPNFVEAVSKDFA
Chain of rat Corticotropin Releasing Factor Receptor (CRF), Crhr1 (gene 58959) (P35353 whole entry, looked up): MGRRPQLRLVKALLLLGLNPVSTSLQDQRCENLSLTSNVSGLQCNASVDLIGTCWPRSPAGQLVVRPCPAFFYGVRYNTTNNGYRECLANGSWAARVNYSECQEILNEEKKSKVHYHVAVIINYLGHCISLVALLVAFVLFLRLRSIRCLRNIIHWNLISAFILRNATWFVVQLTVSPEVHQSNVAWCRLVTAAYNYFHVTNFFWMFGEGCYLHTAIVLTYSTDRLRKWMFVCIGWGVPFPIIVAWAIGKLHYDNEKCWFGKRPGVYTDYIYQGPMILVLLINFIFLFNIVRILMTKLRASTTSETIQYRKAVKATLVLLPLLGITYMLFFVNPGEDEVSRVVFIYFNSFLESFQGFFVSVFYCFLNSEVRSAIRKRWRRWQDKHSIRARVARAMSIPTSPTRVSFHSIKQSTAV
Chain of rat Gamma-Aminobutyric Acid Type A Receptor, Non-Selective (GABAR-NonSelective), Gabra1 (gene 29705) (P62813 whole entry, looked up): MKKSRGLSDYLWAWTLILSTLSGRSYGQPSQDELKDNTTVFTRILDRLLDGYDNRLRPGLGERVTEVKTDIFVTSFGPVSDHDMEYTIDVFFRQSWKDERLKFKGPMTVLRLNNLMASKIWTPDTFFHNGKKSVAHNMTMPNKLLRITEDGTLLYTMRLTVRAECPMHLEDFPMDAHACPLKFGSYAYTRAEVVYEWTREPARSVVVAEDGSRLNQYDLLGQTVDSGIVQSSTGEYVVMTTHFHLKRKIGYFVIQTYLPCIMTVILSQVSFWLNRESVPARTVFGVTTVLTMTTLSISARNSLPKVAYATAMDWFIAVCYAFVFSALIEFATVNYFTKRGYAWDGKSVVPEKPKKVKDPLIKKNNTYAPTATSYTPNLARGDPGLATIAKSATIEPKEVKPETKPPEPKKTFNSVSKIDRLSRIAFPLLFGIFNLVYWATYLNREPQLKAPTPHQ
Chain of rat Glutamate, AMPA Site (AMPA), Gria1 (gene 50592) (P19490 whole entry, looked up): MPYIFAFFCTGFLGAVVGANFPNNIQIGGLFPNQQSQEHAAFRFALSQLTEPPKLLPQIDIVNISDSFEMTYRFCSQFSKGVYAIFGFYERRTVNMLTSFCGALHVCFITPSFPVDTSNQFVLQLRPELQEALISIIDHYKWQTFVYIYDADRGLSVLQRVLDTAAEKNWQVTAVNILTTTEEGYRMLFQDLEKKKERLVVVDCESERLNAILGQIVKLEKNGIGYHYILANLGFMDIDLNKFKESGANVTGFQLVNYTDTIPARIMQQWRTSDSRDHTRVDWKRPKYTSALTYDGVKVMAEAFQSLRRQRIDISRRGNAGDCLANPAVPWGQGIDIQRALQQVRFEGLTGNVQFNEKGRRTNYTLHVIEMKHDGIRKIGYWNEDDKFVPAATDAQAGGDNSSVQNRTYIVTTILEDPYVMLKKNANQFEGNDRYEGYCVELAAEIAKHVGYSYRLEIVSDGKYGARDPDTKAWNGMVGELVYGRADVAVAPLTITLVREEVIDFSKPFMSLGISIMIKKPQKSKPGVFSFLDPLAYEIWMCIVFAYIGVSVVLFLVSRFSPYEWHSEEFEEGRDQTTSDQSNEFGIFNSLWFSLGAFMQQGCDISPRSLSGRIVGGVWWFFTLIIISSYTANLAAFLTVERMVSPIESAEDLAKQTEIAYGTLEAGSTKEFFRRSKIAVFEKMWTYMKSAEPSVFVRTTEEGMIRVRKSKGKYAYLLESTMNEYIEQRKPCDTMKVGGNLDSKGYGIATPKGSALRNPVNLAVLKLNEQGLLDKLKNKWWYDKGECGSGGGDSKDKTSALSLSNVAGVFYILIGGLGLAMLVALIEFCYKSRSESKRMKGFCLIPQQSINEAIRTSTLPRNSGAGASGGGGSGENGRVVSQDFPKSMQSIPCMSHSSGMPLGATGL

As for `CN(C)C(=S)S`, the call in test [1] and in test [2] was inactive. In general, AC50 refers to the concentration giving half of the maximal activity seen. Turning to `O=C(N[C@H]1CN2CCC1CC2)c1ccc2c(c1)OCCO2`, the AC50 in test [3] is 12.1 µM (active). As to `C[N+](C)(C)Cc1ccccc1`, in test [4], the AC50 was 25 µM (active) and the result was inactive. With `O=C1C[C@@H]2OCC=C3CN4CC[C@]56c7ccccc7N1[C@H]5[C@H]2[C@H]3C[C@H]46`, in test [4], the molecule was classed as inactive. Regarding `O=C(O)C1(c2ccc3c(c2)OC[C@H](Cc2ccc(-c4ccccc4)cc2)[C@H]3O)CCCC1`, the result in test [5] was inactive. With `Clc1cccc(Cl)c1`, in test [6], the outcome was inactive. For the molecule `Oc1cc(Cl)c(Cl)cc1Cl`, the molecule was classed as inactive in test [7]. In the case of `CCCCCCCCCCCCc1cccc(S(=O)(=O)O)c1`, in test [8], the call was inactive.

The values are drawn from PubChem BioAssay (EPA / NIEHS).
